According to PubChem BioAssay AID1159580 (chemical genetic matrix, 2015):
In all, about 5,500 compounds went through this assay and about 2,000 (36%) were called active. Not shown: some 18% with an inconclusive outcome. The list shows a part of the results. Unmarked numbers belong to inactive results. Rule as the data show it: active = normalized growth mostly below about 0.91 (no sharp cut-off); inconclusive = no clear call, values can overlap the other calls; inactive = mostly above about 0.92.

Assay: chemical genetic growth profiling, strain panel (AID 1159580);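 also: tested at 20 µM; growth read once vehicle control cultures reached saturation at 30 °C; 1 = growth at the plate median or of vehicle wells; lower values mean less growth of the strain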
Conditions: S. cerevisiae deletion strains, growth OD
[1] = locus YAL013W, strain DEP1, stronger effect = lower value
[2] = locus YDL101C, strain DUN1, stronger effect = lower value
[3] = locus YGR078C, strain PAC10, stronger effect = lower value
[4] = locus YHR030C, strain SLT2, stronger effect = lower value
[5] = locus YJR075W, strain HOC1, stronger effect = lower value
[6] = locus YMR307W, strain GAS1, stronger effect = lower value
[7] = locus YNL322C, strain KRE1, stronger effect = lower value
[8] = locus YPL055C, strain LGE1, stronger effect = lower value
[9] = locus YPL241C, strain CIN2, stronger effect = lower value
[10] = locus YAL040C, strain CLN3, stronger effect = lower value
[11] = locus YCL061C, strain MRC1 (second series), stronger effect = lower value
[12] = locus YDR363W, strain ESC2, stronger effect = lower value
[13] = locus YER002W, strain NOP16, stronger effect = lower value
[14] = locus YNL175C, strain NOP13, stronger effect = lower value
[15] = locus YNL197C, strain WHI3, stronger effect = lower value
[16] = locus YNL224C, strain SQS1, stronger effect = lower value
[17] = locus YOR083W, strain WHI5 (second series), stronger effect = lower value

O=C1CC(c2ccccc2)=NO1
normalized growth [1]: 0.683 (active)
normalized growth (locus YBR229C, strain ROT2, stronger effect = lower value): 0.336 (active)
normalized growth [2]: 0.395 (active)
normalized growth (locus YEL061C, strain CIN8, stronger effect = lower value): 0.862 (active)
normalized growth [3]: 0.174 (active)
normalized growth [4]: 0.615 (active)
normalized growth (locus YHR087W, strain rtc3, stronger effect = lower value): 0.419 (active)
normalized growth (locus YJL187C, strain SWE1, stronger effect = lower value): 0.298 (active)
normalized growth (locus YJR043C, strain POL32, stronger effect = lower value): 0.566 (active)
normalized growth [5]: 0.3 (active)
normalized growth (locus YKL190W, strain CNB1, stronger effect = lower value): 0.987
normalized growth (locus YLR039C, strain RIC1, stronger effect = lower value): 1.11
normalized growth (locus YLR058C, strain SHM2 (second series), stronger effect = lower value): 0.431 (active)
normalized growth (locus YLR085C, strain ARP6, stronger effect = lower value): 0.432 (active)
normalized growth (locus YLR262C, strain YPT6, stronger effect = lower value): 1.08
normalized growth (locus YML094W, strain GIM5, stronger effect = lower value): 0.743 (active)
normalized growth (locus YMR219W, strain ESC1, stronger effect = lower value): 0.26 (active)
normalized growth [6]: 0.511 (active)
normalized growth (locus YNL153C, strain GIM3, stronger effect = lower value): 0.0697 (active)
normalized growth (locus YNL298W, strain CLA4 (second series), stronger effect = lower value): 0.797 (active)
normalized growth [7]: 0.737 (active)
normalized growth (locus YNR030W, strain Alg12, stronger effect = lower value): 0.803 (active)
normalized growth [8]: 0.666 (active)
normalized growth [9]: 0.68 (active)
normalized growth (locus YPR135W, strain CTF4, stronger effect = lower value): 0.528 (active)

CSc1c(C#N)c(-c2ccc(Cl)cc2)nn1C(=O)c1ccccc1Cl
normalized growth (locus YAR019C, strain CDC15, stronger effect = lower value): 0.966
normalized growth (locus YBL105C, strain PKC1, stronger effect = lower value): 0.95
normalized growth (locus YBR135W, strain CKS1, stronger effect = lower value): 0.957
normalized growth (locus YBR136W, strain MEC1, stronger effect = lower value): 0.951
normalized growth (locus YBR160W, strain CDC28, stronger effect = lower value): 0.951
normalized growth (locus YDL017W, strain CDC7, stronger effect = lower value): 0.946
normalized growth (locus YDL028C, strain MPS1, stronger effect = lower value): 0.951
normalized growth [2]: 0.94
normalized growth (locus YDL108W, strain KIN28, stronger effect = lower value): 0.954
normalized growth (locus YDL132W, strain cdc53, stronger effect = lower value): 0.948
normalized growth (locus YDL214C, strain PRR2, stronger effect = lower value): 0.964
normalized growth (locus YDR052C, strain DBF4, stronger effect = lower value): 0.957
normalized growth (locus YDR054C, strain cdc34, stronger effect = lower value): 0.941
normalized growth (locus YDR226W, strain ADK1, stronger effect = lower value): 0.933
normalized growth (locus YDR477W, strain SNF1, stronger effect = lower value): 0.938
normalized growth (locus YER123W, strain YCK3, stronger effect = lower value): 0.946
normalized growth (locus YER133W, strain GLC7, stronger effect = lower value): 0.962
normalized growth (locus YFL009W, strain cdc4, stronger effect = lower value): 0.951
normalized growth (locus YFL029C, strain CAK1, stronger effect = lower value): 0.958
normalized growth (locus YFR003C, strain YPI1, stronger effect = lower value): 0.954
normalized growth (locus YFR019W, strain FAB1, stronger effect = lower value): 1
normalized growth (locus YFR028C, strain CDC14, stronger effect = lower value): 0.948
normalized growth (locus YGR040W, strain KSS1, stronger effect = lower value): 0.931
normalized growth (locus YGR052W, strain FMP48, stronger effect = lower value): 0.97
normalized growth (locus YGR092W, strain DBF2, stronger effect = lower value): 0.895
normalized growth [4]: 1.03
normalized growth (locus YHR079C, strain IRE1, stronger effect = lower value): 1.03
normalized growth (locus YHR082C, strain KSP1, stronger effect = lower value): 1.01
normalized growth (locus YHR205W, strain SCH9, stronger effect = lower value): 0.872
normalized growth (locus YIL147C, strain SLN1, stronger effect = lower value): 0.949
normalized growth (locus YJL095W, strain BCK1, stronger effect = lower value): 0.9
normalized growth (locus YJL128C, strain PBS2, stronger effect = lower value): 0.921
normalized growth (locus YJL157C, strain FAR1, stronger effect = lower value): 0.965
normalized growth (locus YJR016C, strain ILV3, stronger effect = lower value): 0.945
normalized growth (locus YJR066W, strain TOR1 (second series), stronger effect = lower value): 0.946
normalized growth (locus YJR066W, strain TOR1, stronger effect = lower value): 1
normalized growth (locus YKL048C, strain ELM1, stronger effect = lower value): 0.981
normalized growth (locus YKL067W, strain YNK1, stronger effect = lower value): 0.969
normalized growth (locus YKL101W, strain HSL1, stronger effect = lower value): 0.933
normalized growth (locus YKL193C, strain SDS22, stronger effect = lower value): 0.957
normalized growth (locus YKL203C, strain TOR2, stronger effect = lower value): 1.06
normalized growth (locus YLR113W, strain HOG1, stronger effect = lower value): 0.76 (active)
normalized growth (locus YLR133W, strain CKI1, stronger effect = lower value): 0.969
normalized growth (locus YLR403W, strain SFP1, stronger effect = lower value): 0.889
normalized growth (locus YML070W, strain DAK1, stronger effect = lower value): 0.948
normalized growth (locus YMR001C, strain CDC5, stronger effect = lower value): 0.957
normalized growth (locus YMR205C, strain PFK2 (second series), stronger effect = lower value): 0.969
normalized growth (locus YMR277W, strain FCP1, stronger effect = lower value): 0.966
normalized growth (locus YNL006W, strain LST8, stronger effect = lower value): 0.975
normalized growth (locus YNL020C, strain ARK1, stronger effect = lower value): 0.958
normalized growth (locus YNL161W, strain CBK1, stronger effect = lower value): 0.958
normalized growth (locus YNL183C, strain NPR1, stronger effect = lower value): 0.969
normalized growth (locus YNL207W, strain RIO2, stronger effect = lower value): 0.938
normalized growth (locus YNL222W, strain SSU72, stronger effect = lower value): 0.963
normalized growth (locus YNL307C, strain MCK1 (second series), stronger effect = lower value): 0.921
normalized growth (locus YOL078W, strain AVO1, stronger effect = lower value): 0.958
normalized growth (locus YOL136C, strain PFK27, stronger effect = lower value): 0.936
normalized growth (locus YOR061W, strain CKA2, stronger effect = lower value): 0.975
normalized growth (locus YOR119C, strain RIO1, stronger effect = lower value): 1.01
normalized growth (locus YOR231W, strain MKK1, stronger effect = lower value): 0.917
normalized growth (locus YOR329C, strain SCD5, stronger effect = lower value): 0.956
normalized growth (locus YPL031C, strain PHO85, stronger effect = lower value): 0.934
normalized growth (locus YPL153C, strain RAD53, stronger effect = lower value): 0.936
normalized growth (locus YPL204W, strain HRR25, stronger effect = lower value): 0.942
normalized growth (locus YPL209C, strain IPL1, stronger effect = lower value): 0.958
normalized growth (locus YPL256C, strain CLN2, stronger effect = lower value): 1.07
normalized growth (locus YPR025C, strain CCL1, stronger effect = lower value): 0.958
normalized growth (locus YPR106W, strain ISR1, stronger effect = lower value): 0.939
normalized growth (locus YPR111W, strain DBF20, stronger effect = lower value): 0.947
normalized growth (strain NNK1, stronger effect = lower value): 0.959
normalized growth (strain TSCII, stronger effect = lower value): 0.958

CCCN1CCc2cc(O)cc3c2[C@H]1Cc1ccc(O)c(O)c1-3
normalized growth [10]: 1.03
normalized growth [11]: 0.779 (active)
normalized growth [12]: 0.922
normalized growth [13]: 1.01
normalized growth [6]: 0.771 (active)
normalized growth [14]: 1.01
normalized growth [15]: 0.983
normalized growth [16]: 1.01
normalized growth [7]: 0.654 (active)
normalized growth [17]: 0.926
normalized growth [8]: 0.553 (active)

COc1ccc2c(c1O)-c1cccc3c1[C@@H](C2)N(C)CC3
normalized growth [1]: 0.986
normalized growth [10]: 0.995
normalized growth [11]: 1.01
normalized growth [12]: 0.994
normalized growth [13]: 1.01
normalized growth [3]: 1.05
normalized growth (locus YGR229C, strain SMI1, stronger effect = lower value): 1.02
normalized growth [5]: 1
normalized growth (locus YMR263W, strain SAP30, stronger effect = lower value): 0.994
normalized growth [6]: 1.02
normalized growth (locus YNL128W, strain TEP1, stronger effect = lower value): 1.01
normalized growth [14]: 1.02
normalized growth [15]: 1.02
normalized growth [16]: 1.01
normalized growth [7]: 0.985
normalized growth [17]: 0.972
normalized growth [8]: 0.989
normalized growth [9]: 1.01
